Measurements from PubChem BioAssay AID602373 (National Center for Advancing Translational Sciences (NCATS), 2012).
Inconclusive results are not listed. Entries that show only a call come without a potency. Activity calls are given as the source filed them. Calls follow the shape of the dose curve; as a rule, active = well fitted inhibition curve with a large enough effect; inconclusive = small, poorly fitted or top-dose-only effect; inactive = no such curve, though single readings can be large or run the other way.

assay: qHTS Assay for Inhibitors of Bacillus subtilis Sfp phosphopantetheinyl transferase (PPTase): Hepg2 Assay; conditions: HepG2 cytotoxicity counter-screen; series mostly up to 46.1 µM
From the text: The covalent attachment of a phosphopantetheinyl (4'-PP) arm to a variety of synthases and other proteins is a key posttranslational protein modification. The 4'-PP is installed on the proteins post-translationally from coenzyme A (CoA) on a conserved serine residue by action of phosphopantetheinyl transferase (PPTase) enzymes. Phosphopantetheinylation is essential for synthase activity, and removal of the PPTase gene precludes natural product synthesis in microorganisms, or in the case of fatty acid biosynthesis, renders the organism unviable. PPTase enzymes belong to a distinct structural superfamily. Within bacteria, these enzymes are grouped into two classes based upon primary structure, the AcpS-Type and Sfp-Type PPTases.
Sfp-type PPTases, corresponding to an activator of surfactin production in Bacillus subtilis, are responsible for modifying type I polyketide and nonribosomal peptide synthases of prokaryotes. Sfp-type PPTases are responsible for the activation of a variety of pathogen-associated virulence factors. Among these compounds are toxins such as mycolactone from Mycobacterium ulcerans, siderophores such as vibriobactin from Vibrio cholerae or mycobactin from Mycobacterium tuberculosis, as well as the mycolic acids which form the waxy cell wall of Mycobacteria. The biosyntheses of these natural products are considered attractive targets for drug design.
In search of small molecule Sfp-PPTase inhibitors, a fluorescence quenching assay was developed for detection of Bacillus subtilis Sfp-PPTase enzymatic activity in a miniaturized high-throughput format. The consensus ybbr acceptor peptide […] was N-terminally labeled with Black Hole Quencher-2 (BHQ-2) and used in combination with rhodamine-labeled coenzyme A as a co-substrate.
Phosphopantetheinyl transfer is a process essential to cellular viability and maintenance in all forms of life. Cell-permeable and stable compounds acting as PPTase inhibitors are anticipated to be growth inhibitory agents. This assay sought to assess the toxicity of test compounds in the HepG2 hepatocarcinoma cells; a human cell line whose use additionally determines the toxicity of test article metabolites.
NIH Chemical Genomics Center [NCGC]
NIH Molecular Libraries Probe Centers Network [MLPCN]
Assay Submitter (PI): Michale Burkart, University of California, San Diego
Test compounds' toxicity was assessed by measuring cellular ATP content using a luciferase-coupled ATP quantitation assay (CellTiter-Glo; Promega, Madison, WI). In this assay, luminescent signal is proportional to amount of ATP, and thus to the number of metabolically competent cells. Briefly, Hepg2 cell suspension (5 uL, 4 x 10^5 cells/mL) was dispensed into 1,536-well tissue-culture treated white/solid bottom assay plates (Greiner Bio-One North America, Monroe, NC) using a Flying Reagent Dispenser (Aurora Discovery, Carlsbad, CA). Cells were incubated at 37 deg C for 6 hr to allow for cell attachment, followed by addition of compounds via pin tool (Kalypsys, San Diego, CA). After compound addition, plates were incubated for 48 hr at 37 deg C. At the end of the incubation period, CellTiter-Glo reagent (5 uL) was added, plates were incubated at room temperature in the dark for 30 min, and the luminescence intensity of each well was determined using a ViewLux plate reader (PerkinElmer, Shelton, CT). The positive control was 92 uM and 41 uM of tetra-N-Octylammonium bromide, and the negative control was DMSO.

Row | Structure (SMILES) | Potency
1 | FC(F)(F)c1cccc(N2CCN(C(=S)Nc3nccc4ccccc34)CC2)c1 | inactive
2 | Cc1cc(C)nc(NC(=S)N2CCN(S(=O)(=O)c3cccc(C(F)(F)F)c3)CC2)c1 | inactive
3 | Cc1cc(C)nc(NC(=S)N2CCN(c3nc4ccccc4s3)CC2)c1 | inactive
4 | Cc1ccnc(NC(=S)NC2CN(c3cccc(C(F)(F)F)c3)C2)c1 | 25 µM (active)
5 | Cc1ccc(N2CCN(C(=S)Nc3cc(C)ccn3)CC2)cc1 | inactive
6 | FC(F)(F)c1cc(N2CCN(C(=S)Nc3cc(Cl)ccn3)CC2)cc(C(F)(F)F)c1 | 15.8 µM (active)
7 | Cc1cc(C)nc(Nc2nnc(N3CCN(c4cccc(C(F)(F)F)c4)CC3)s2)c1 | inactive
8 | FC(F)(F)c1cccc(N2CCN(C(=S)Nc3cnccn3)CC2)c1 | inactive
9 | Cc1cc(C)nc(NC(=S)N2CCN(c3cnc4nccn4c3)CC2)c1 | inactive
10 | Cc1ccnc(NC(=S)N2CCNCC2)c1 | inactive
11 | Cc1ccnc(NC(=S)NCCN(C)c2cccc(C(F)(F)F)c2)c1 | inactive
12 | COc1cccc(NC(=S)N2CCN(c3cccc(C(F)(F)F)c3)CC2)n1 | 28.1 µM (active)
13 | Cc1cc(C)nc(NC(=S)N2CCN(c3nccs3)CC2)c1 | inactive
14 | COc1cc(NC(=S)N2CCN(c3cccc(C(F)(F)F)c3)CC2)nc2ccccc12 | inactive
15 | Cc1cc(C)nc(NC(=S)N2CCN(c3ccc(N4CCCC4)nn3)CC2)c1 | inactive
16 | COc1cccc(NC(=S)N2CCN(c3ccccc3C(F)(F)F)CC2)n1 | inactive
17 | Cc1ccnc(NC(=S)NC2CCN(c3cccc(C(F)(F)F)c3)CC2)c1 | inactive
18 | Cc1ccnc(NC(=O)N2CCN(c3cccc(C(F)(F)F)c3)CC2)c1 | 6.28 µM (active)
19 | Cc1ccnc(NC(=S)N2CCN(c3ccc(Br)cc3)CC2)c1 | inactive

Row | Structure (SMILES) | Potency
20 | COc1ccc(N2CCN(C(=S)Nc3cc(C)ccn3)CC2)cc1 | inactive
21 | S=C(Nc1cc(Cl)ccn1)N1CCN(c2ccc(Cl)cc2Cl)CC1 | inactive
22 | Cc1cc(C)nc(NC(=S)N2CCN(c3ccc4cn(C)nc4c3)CC2)c1 | inactive
23 | FC(F)(F)c1cccc(N2CCN(C(=S)Nc3ncnc4ccccc34)CC2)c1 | inactive
24 | Cc1cc(C)nc(NC(=S)N2CCN(c3ccc(C(=O)O)cc3)CC2)c1 | inactive
25 | Cc1cc(C)nc(NC(=S)N2CCN(c3ccc(Cl)cc3F)CC2)c1 | inactive
26 | Cc1ccnc(NC(=S)N2CCCN(c3cccc(C(F)(F)F)c3)CC2)c1 | 25 µM (active)
27 | Cc1cc(C)nc(NC(=S)N2CCN(c3ccc(Cl)nn3)CC2)c1 | inactive
28 | COc1ccnc(NC(=S)N2CCN(c3ncc(C(F)(F)F)cc3Cl)CC2)c1 | inactive
29 | Cc1cc(C)nc(NC(=S)N2CCN(Cc3c(F)cccc3Cl)CC2)c1 | inactive
30 | Cc1cc(C)nc(NC(=S)N2CCN(c3nncs3)CC2)c1 | inactive
31 | CC(Cc1ccccc1)C(=O)Nc1ccc(Cl)cc1C(=O)O (configuration not stated) | inactive
32 | Cc1cc(NC(=S)N2CCN(c3cccc(C(F)(F)F)c3)CC2)nc2ccccc12 | inactive
33 | Cc1cc(C)nc(NC(=S)N2CCN(c3noc4ccccc34)CC2)c1 | inactive
34 | Cc1ccnc(NC(=S)N2CCN(c3ccc(N)cc3)CC2)c1 | inactive
35 | Cc1cc(C)nc(NC(=S)N2CCN(c3ccc4nonc4c3)CC2)c1 | inactive
36 | Cc1cc(C)nc(NC(=S)N2CCN(c3ccc4c(c3)OCO4)CC2)c1 | inactive
37 | Cc1cc(C)nc(NC(=S)N2CCN(c3ncccc3C#N)CC2)c1 | inactive
